KB-V1 cytotox = KB-V1 MDR subline cytotoxicity; Potency, µM (series often up to 46.1 µM), actives largely listed as cytotoxic; KB-V1 MDR cells viability, CellTiter-Glo, 72 h; actives 3.4% (n = 400,000); AID 1347076; also: nearly all actives have a fitted effect of over 60% in size
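KB-V1 MDR subline cells in DMEM (phenol-red free, 10% FBS) exposed to compounds in qHTS concentration series for 72 h at 37 degrees C. Viability read by CellTiter-Glo luminescence; concentration-effect curves fitted after normalization and correction.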
TDP1 cell CPT = growth inhibition of DT40 Tdp1-/-;hTDP1 cells with camptothecin (screen for TDP1 inhibitors) | chicken DT40 Tdp1-/-;hTDP1 cells + 20 nM CPT, ATP luminescence, 48 h | Potency, µM (series often up to 46.2 µM), for the others: at the highest dose activity change, negative = growth inhibition, actives largely listed as inhibitors | actives 12% (n = 420,000) | AID 686979; also: nearly all actives have a fitted effect of over 55% in size
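Chicken DT40 Tdp1-/- cells stably complemented with human TDP1 were seeded at 400 cells/well in medium containing 20 nM camptothecin, exposed to pin-transferred compounds, and grown at 37 °C for at least 48 hr. Viability was read as ATP luminescence.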
KB-3-1 tox = kills parental KB-3-1 adenocarcinoma cells. actives 1.4% (n = 400,000). Potency, µM (series often up to 46.1 µM), hits mostly cytotoxic. KB-3-1 viability, CellTiter-Glo ATP luminescence, 72 h. AID 1347075; also: nearly all actives have a fitted effect of over 60% in size
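Cells are dispensed, compounds pinned in, plates held at 37 °C for 72 h, then CellTiter-Glo is added and luminescence read after 10 minutes. Cell line: parental KB-3-1 in phenol-red-free DMEM, 10% FBS.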
HT1080 IDH1KD tx = toxicity to HT-1080 IDH1 knockdown cells (counter line). HT-1080 IDH1 knockdown viability, ATP luminescence, 48 h. Potency, µM (top dose mostly 46.1 µM), for the others: top-dose activity, negative = toxicity, usual class: cytotoxic. actives 2% (n = 360,000);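 also: 0% = DMSO wells and -100% = cell-free medium wells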
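Cytotoxicity counter-line: IDH1KD HT-1080, 48 h, CellTiter-Glo. Curves classed by r2, magnitude and activity.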
DT40 TDP1 no CPT = qHTS for Inhibitors of human tyrosyl-DNA phosphodiesterase 1 (TDP1): qHTS in cells in absence of CPT | actives 15% (n = 420,000) | DT40 Tdp1-/- hTDP1 cells, no CPT, ATP luminescence, 48 h | Potency, µM (highest dose often 46.2 µM), for inactives: at the highest dose activity change, negative = growth inhibition, hits mostly inhibitors; also: nearly all actives have a fitted effect of over 55% in size
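Luminescent ATP content (CellTiter-Glo) served as the growth readout. Knockout chicken DT40 cells expressing human TDP1 were exposed to compounds without camptothecin for a minimum 48 hr at 37 °C.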
HT1080-NT tox = kills 2HG-producing HT-1080-NT fibrosarcoma cells; HT-1080-NT fibrosarcoma viability, CellTiter-Glo ATP luminescence, 48 h; Potency, µM (series often up to 46.1 µM), without a hit: at the top dose activity, negative = less viability, usual class: cytotoxic; actives 1.6% (n = 360,000); AID 686970;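 also: NT is the 2HG producing partner of a matched IDH1 knockdown line; 0% = DMSO-treated cells and -100% = media-only wells without cells; nearly all actives have a fitted effect of over 55% in size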
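Luminescent CellTiter-Glo readout after 48 hours of compound exposure at 37 degrees C defined viability of HT-1080-NT cells. Activity was normalized to DMSO wells and cell-free media wells; concentration-response curves were fitted and assigned curve classes.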
Starred values were filed as active, the others as inactive; i = inactive; ? = inconclusive; · = not tested or not shown; [ ] = remark or other dose. Hits are enriched below; roughly 19% of the tested compounds scored in any of these assays. Calls follow the shape of the dose curve; as a rule, active = well fitted curve in the direction sought with a large enough effect; inconclusive = small, poorly fitted or top-dose-only effect, or another doubt; inactive = no such curve, though single readings can be large; an effect the other way counts as inactive or inconclusive. Unless noted, % is scaled to controls: 0 for no effect and ±100 for the full control effect; potency is read from the fitted curve at half-maximal effect.

SMILES	KB-V1 cytotox	TDP1 cell CPT	KB-3-1 tox	HT1080 IDH1KD tx	DT40 TDP1 no CPT	HT1080-NT tox
Cc1cc(C)cc(C(=O)Nc2ccc(NC(=O)c3cccs3)cc2)c1	?	?	i	?	?	?
CC(=O)Nc1cccc(Oc2ccc(-c3noc(C)n3)cc2)c1	i	-20%	?	-9%	-22%	-8%
Oc1ccc(/C=N/n2c(-c3ccco3)csc2=Nc2cccnc2)c(O)c1	?	12µM*	i	12%	15µM*	-10%
Cc1ccc(NC(=O)C2CCCN(S(=O)(=O)c3cccc4cccnc34)C2)c(Br)c1 (stereo not drawn)	i	?	i	·	?	·
CN(c1ccccc1)S(=O)(=O)c1ccc(NC(=O)c2ccc(F)cc2)cc1	i	-12%	i	-19%	?	-10%
CCCc1noc(-c2ccc(NCc3ccccc3OC)c([N+](=O)[O-])c2)n1	i	10µM*	i	·	7.3µM*	·
COc1ccc(CNC(=O)O[C@@H]2C[C@H]3C(=O)N(c4ccccc4)C(=O)[C@H]3[C@@]3(CN(S(=O)(=O)c4ccc(C)cc4)C[C@H]3C)[C@@H]2O)cc1OC	i	?	i	-14%	26µM*	-8%
CCC[C@@H](CN1CCC[C@H]1CN1C(N)=NC[C@@H]1Cc1ccccc1)N1C[C@@H](Cc2ccccc2)N(CCc2ccc(Cl)c(Cl)c2)C1=N	i	?	i	3%	?	14%
COc1cccc(C(=O)Nc2cccc3ccccc23)c1	i	?	i	3%	?	1%
Cn1c(CN2CCN(CCO)CC2)c(C#N)c2ccccc21	i	1%	?	-6%	-14%	1%
CC(=O)NCc1ccc(C(=O)CSc2nnc(-c3ccncc3)n2Cc2ccccc2)o1	i	-23%	i	2%	-8%	8%
CNc1nc(NCC2CCCCC2)c2sccc2n1	i	13µM*	i	23µM*	13µM*	23µM*
CSc1nc(N(C)NC(=O)c2ccc(F)cc2)c2ccccc2n1	1µM*	0.58µM*	0.65µM*	0.52µM*	0.73µM*	?
CCOC(=O)c1ccc(NC(=O)CSC2=NN3CCCC(=O)N=C3S2)cc1	i	21µM*	i	-11%	?	-3%
O=S(=O)(c1ccccc1)N1CCN=C1SCc1ccccc1Cl	i	?	i	2%	?	-16%
CCc1c(C)sc2c1CCN(C(=O)Nc1cc(C)cc(C)c1)C2c1ccccc1 (stereo not drawn)	i	3.7µM*	i	·	8.2µM*	·
CN(C)c1ccc(C=NNc2ccccn2)c(Cl)c1	i	?	i	9%	?	12%
CN(C)c1ccc(C(CNS(=O)(=O)c2ccc([N+](=O)[O-])cc2)N2CCOCC2)cc1 (stereo not drawn)	i	-18%	i	6%	-18%	11%
COC(=O)c1ccc2nc(Nc3nc4c(F)cc(F)cc4s3)sc2c1	i	?	?	-5%	16µM*	-10%
Cc1nn(C)c(C)c1S(=O)(=O)N1CCC(C(=O)NCC2COc3ccccc3O2)CC1 (stereo not drawn)	i	1%	i	8%	-6%	7%
COc1ccc(NC(=O)N2CCN(c3cccc(C(F)(F)F)c3)CC2)cc1	?	2.1µM*	i	-17%	7.3µM*	-4%
N/C(=N\OC(=O)c1ccccc1)C(Cc1ccccc1)C(=O)NOC(=O)c1ccccc1 (stereo not drawn)	?	2.9µM*	?	?	2.6µM*	?
O=C(Nc1nc(-c2ccccn2)cs1)c1cc(Cl)ccc1[N+](=O)[O-]	?	0.82µM*	i	?	1.5µM*	?
CCCn1c(NC(=O)c2ccc(C)cc2)nc2ccccc21	?	?	?	-10%	26µM*	-5%
O=S(=O)(c1ccc(F)cc1)N1CCN(c2ccc(-c3ccccc3)nn2)CC1	i	10%	i	0%	-3%	10%
SMILES	KB-V1 cytotox	TDP1 cell CPT	KB-3-1 tox	HT1080 IDH1KD tx	DT40 TDP1 no CPT	HT1080-NT tox
O=C(/C=C\c1ccc2c(c1)OCO2)CC1(O)C(=O)Nc2ccccc21 (stereo not drawn)	i	?	i	?	?	?
Cc1ccc(/C=c2\sc3nc(-c4cccnc4)nn3c2=O)cc1	i	?	i	-1%	29µM*	-1%
Cc1ccc(CNC(=O)C(=O)NCCC2CCCCN2S(=O)(=O)c2cccs2)cc1 (stereo not drawn)	?	?	i	-1%	?	10%
COc1ccc(N2CCN(c3nc(NCCc4ccc(OC)c(OC)c4)nc(OC)n3)CC2)cc1	i	6.5µM*	i	?	4.6µM*	?
O=C(CCC1CCCN(C(=O)c2ccco2)C1)NCc1ccccc1F (stereo not drawn)	i	18µM*	i	-29%	?	-15%
CCn1c(=O)c2cc(C(=O)Nc3cc(OC)c(OC)c(OC)c3)sc2c2ccccc21	?	9.2µM*	i	·	6.5µM*	·
CC(C)Nc1nc(NCc2ccccc2)c2sccc2n1	?	9.2µM*	?	?	18µM*	23µM*
COc1cccc(C2C3=C(N=C4SCC(=O)N42)c2ccccc2CC3)c1OC (stereo not drawn)	i	23µM*	?	-10%	21µM*	-12%
CCC(C)n1c(=O)c(C(=O)Nc2ccccc2S(N)(=O)=O)c(O)c2ccccc21 (stereo not drawn)	?	?	16µM*	?	?	?
Cn1c(SCc2ccccc2)nc2c1c(=O)[nH]c(=O)n2C	i	-17%	i	-1%	-1%	0%
COc1ccc(CNc2ncnc3ccc(-c4cccc(NS(C)(=O)=O)c4)cc23)c(OC)c1	·	18µM*	·	·	15µM*	·
CCc1cc2cc(C)cc(C)c2nc1Cl	i	5%	i	19%	?	23%
O=c1[nH]c(=S)[nH]c2nc[nH]c12	?	8%	i	·	-6%	·
CCc1nc2ccc(C(=O)NC3CCN(Cc4ccccc4)CC3)cn2c1N(C)Cc1ccc(N(C)C)cc1	i	?	i	-6%	?	-24%
CC(C)(C)NC(=O)CN(Cc1cccs1)C(=O)CCN1CCc2ccccc21	i	?	i	-1%	-21%	3%
CCc1ccccc1NC(=O)Cn1c(=O)n(CC(=O)NCCc2ccccc2)c(=O)c2ccccc21	i	-23%	i	·	-5%	·
CCn1c(=N)c(C(=O)NC)cc2c(=O)n3cccc(C)c3nc21	i	?	i	-1%	16µM*	-23%
COc1ccccc1-n1c(SCC(=O)NCC2CCCO2)nc2c([nH]c3ccccc32)c1=O (stereo not drawn)	i	-15%	i	-1%	-2%	0%
Cc1c(C(=O)N2CCN(C(c3ccccc3)c3ccccc3)CC2)oc2ccccc12	i	16µM*	i	-14%	?	-12%

Screens as filed in PubChem BioAssay.
